According to PubChem BioAssay AID504727 (Broad Institute, 2011):
Where “and” joins values, the source holds several entries; their conditions need not be identical. Equal values may be shown once. Calls of active or inactive are those of the source.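 The calls were made as follows: active = fitted half-maximal concentration AC50 at or below ten times the highest valid tested dose, with signal falling as DNA is displaced (actives reach about 34 µM in these data); inconclusive = flat fit at moderate signal loss, or poor fit quality; inactive = the rest, including signal rising instead of falling.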

Test: DNA intercalators displacing acridine orange, dose response, artefact control for KSHV LANA DNA-binding inhibitor project, biochemical, fluorescence polarization, cherry-picked samples, set 2 (AID 504727)
Conditions: AC50: Acridine orange-DNA displacement; series mostly up to 35 µM

Question: With COc1cc(SC)ccc1C(=O)OCC(=O)N1CCN(C(C)=O)CC1 as the compound, how does the AC50 read?
Answer: inactive

Question: With Cc1ccc(NC(=O)CN(C)C(=O)c2nn(C)c(=O)c3ccccc23)cc1 as the compound, how does the AC50 read?
Answer: inactive

Question: Which AC50 does the source give for O=C(O)c1ccccc1C1=Nc2ccc(O)cc2Oc2cc(O)ccc21 here?
Answer: 13.4 µM (active)

Question: For Cc1ccc(NC(=O)CN2C(=O)N/C(=C/c3cccn3-c3ccc(C(=O)O)cc3)C2=O)cc1, which AC50 is on record?
Answer: inactive

Question: With Cc1cccc(N2C(=O)c3cccc4c(N)ccc(c34)C2=O)c1 as the compound, how does the AC50 read?
Answer: 4.82 µM (active)

Question: Which AC50 does the source give for O=C(COc1ccccc1Cc1ccccc1)NCCCN1CCOCC1 here?
Answer: 33.9 µM (active)

Question: With O=C(c1ccc2c(c1)CCN2S(=O)(=O)c1ccccc1)N1CCN(c2ccc(F)cc2)CC1 as the compound, how does the AC50 read?
Answer: inactive

Question: With O=C(O)c1ccccc1NC(=O)c1cc(-c2ccccc2)nc2ccccc12 as the compound, how does the AC50 read?
Answer: inactive

Question: For COc1ccc(C2c3ccc(O)cc3Oc3ncn(CCCO)c(=N)c32)cc1OC (centres undefined), which AC50 is on record?
Answer: inactive

Question: Which AC50 does the source give for COc1ccc2noc3c2c1C(=O)c1ccccc1-3 here?
Answer: 0.241 µM (active)

Question: For O=C(O)CCN1C(=O)/C(=C\c2ccc(-c3nc4ccccc4s3)o2)SC1=S, which AC50 is on record?
Answer: inactive

Question: With CC1=C(O)C(=O)C(C2=C(O)C(=O)C(C)=C(O)C2=O)=C(O)C1=O as the compound, how does the AC50 read?
Answer: inactive

Question: With CCOc1ccc2noc3c2c1C(=O)c1ccccc1-3 as the compound, how does the AC50 read?
Answer: 0.728 µM (active)

Question: Which AC50 does the source give for COc1ccc(CC(=O)O/N=C(\N)c2ccc(OC)cc2)cc1 here?
Answer: inactive

Question: With NC1=NC[C@@H](Cc2ccc(O)cc2)N1CCc1cc(C(F)(F)F)cc(C(F)(F)F)c1 as the compound, how does the AC50 read?
Answer: inactive

Question: For CN(C)/C=C1\C=C2C(=O)c3ccccc3N2C1=O, which AC50 is on record?
Answer: 0.065 µM (active)

Question: For O=C1C(=Cc2ccco2)CCC1=Cc1ccco1, which AC50 is on record?
Answer: inactive

Question: Which AC50 does the source give for Cn1c(=O)c2c(nc(SCC(=O)NCc3ccc4c(c3)OCO4)n2Cc2ccc(Cl)cc2)n(C)c1=O here?
Answer: inactive

Question: Which AC50 does the source give for O=C1c2c(O)ccc(O)c2C(=O)c2c(NCCNCCO)ccc(NCCNCCO)c21 here?
Answer: 1.34 µM (active) and 2.32 µM (active)

Question: For Cc1cc(/C=N/Nc2ccc([N+](=O)[O-])cn2)c(C)n1-c1cccc(C(=O)O)c1, which AC50 is on record?
Answer: inactive

Question: Which AC50 does the source give for O=C(NCCCN1CCCC1=O)c1ccc2c(c1)ncn2C1CCCCC1 here?
Answer: inactive

Question: Which AC50 does the source give for COc1cccc(OC)c1C(=O)Nc1cc(C)on1 here?
Answer: inactive

Question: For CCCc1cc(C(=O)Nc2ccc(C(=O)c3ccc(C)cc3)cc2)n(C)n1, which AC50 is on record?
Answer: inactive

Question: Which AC50 does the source give for Cc1cc(C(F)(F)F)c2c(N)c(C(=O)Nc3cc(C)on3)sc2n1 here?
Answer: inactive

Question: With N#CCCN(CCC#N)C(=O)C1c2ccccc2Oc2ccccc21 as the compound, how does the AC50 read?
Answer: inactive

Question: Which AC50 does the source give for CCCc1nnc(NC(=O)CCC(=O)NCc2ccc(OC)cc2)s1 here?
Answer: inactive

Question: For Nc1nnc(CC(=O)N/N=C/c2cc([N+](=O)[O-])cc(Br)c2O)s1, which AC50 is on record?
Answer: inactive

Question: With CCC(=O)Nc1cccc(C(=O)/C=C/c2ccccc2)c1 as the compound, how does the AC50 read?
Answer: inactive

Question: Which AC50 does the source give for CCn1c(SCc2nc3sc(C(=O)O)c(C)c3c(=O)[nH]2)nc2ccccc21 here?
Answer: inactive
